Reference: PubChem BioAssay AID651834 (Broad Institute, 2012)
Calls of active or inactive are those of the source. The rule behind the calls is not given here.

biological target: Kelch-like ECH-associated protein 1 (Homo sapiens) (UniProt Q14145); test: disruptors of Keap1/Nrf2 protein interaction – biochemical, fluorescence polarization, dry powder, set 4, dose response (AID 651834); conditions: Keap1-Nrf2 peptide fluorescence polarization, plate reader; series mostly up to 100 µM
Sequence (Q14145 whole entry, looked up): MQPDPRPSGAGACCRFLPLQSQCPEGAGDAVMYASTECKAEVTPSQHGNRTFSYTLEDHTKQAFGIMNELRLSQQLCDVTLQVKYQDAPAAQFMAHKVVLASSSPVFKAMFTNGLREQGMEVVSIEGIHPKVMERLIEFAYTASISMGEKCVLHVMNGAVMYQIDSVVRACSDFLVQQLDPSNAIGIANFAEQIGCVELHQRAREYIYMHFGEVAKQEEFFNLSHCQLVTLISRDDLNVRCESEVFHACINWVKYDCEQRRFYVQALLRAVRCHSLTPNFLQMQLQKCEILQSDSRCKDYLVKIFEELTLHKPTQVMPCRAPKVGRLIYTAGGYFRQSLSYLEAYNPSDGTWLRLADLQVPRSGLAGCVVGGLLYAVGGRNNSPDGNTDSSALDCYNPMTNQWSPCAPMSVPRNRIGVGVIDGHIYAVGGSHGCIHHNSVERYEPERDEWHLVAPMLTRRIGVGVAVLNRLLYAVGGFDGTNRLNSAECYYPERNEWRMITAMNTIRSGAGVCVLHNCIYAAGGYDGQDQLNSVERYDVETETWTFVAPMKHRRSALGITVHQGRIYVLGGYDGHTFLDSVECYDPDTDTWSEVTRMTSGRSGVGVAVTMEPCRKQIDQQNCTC

outcome, inactive:
CCN(CC)C(=O)N1CCc2ccccc2C1CN1C(=O)c2ccccc2C1=O (stereo not given)
O=C1c2ccccc2C(=O)N1CC1c2ccccc2CCN1S(=O)(=O)c1cccc2cccnc12 (stereo not given)
O=C(CN1CCc2ccccc2C1CN1C(=O)c2ccccc2C1=O)c1c[nH]c2ccccc12 (stereo not given)
O=C1c2ccccc2C(=O)N1CC1c2ccccc2CCN1C(=O)COc1ccc(Cl)cc1Cl (stereo not given)
O=C1c2ccccc2C(=O)N1CC1c2ccccc2CCN1C(=O)N1CCOCC1 (stereo not given)
O=C1c2ccccc2C(=O)N1CC1c2ccccc2CCN1C(=O)c1cccc(C(F)(F)F)c1 (stereo not given)
COc1cc(/C=C/C(=O)N2CCC=CC2=O)cc(OC)c1OC
CS(=O)(=O)N1CCc2ccccc2C1CN1C(=O)c2ccccc2C1=O (stereo not given)
COc1cc(OC)cc(C(=O)N2CCc3ccccc3C2CN2C(=O)c3ccccc3C2=O)c1 (stereo not given)
CC(=O)N1CCc2ccccc2C1CN1C(=O)c2ccccc2C1=O (stereo not given)
